SMILES strings stand for the structures. Screen size: about 1,200 compounds; about 360 (30%) were called active. These entries were drawn from the full list. Results with a measured potency or affinity are listed apart. Values without a mark were called inactive. The rule behind the calls is not given here.

The experiment in a line: antibacterial activity by ATP level – BacTiter-Glo luminescence, cherry-picked samples, counter-screen, dose response (AID 504843).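 Note: growth measured after 8 h incubation at 30 °C; 0% = median of sample compound wells and -100% = antibiotic control wells.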 Conditions: bacterial growth; series mostly up to 15 µM; activity change, negative = inhibition: at the top concentration.
For `CCN(CC)CCn1c(=N)n(CC(O)COc2cccc(C)c2)c2ccccc21` (stereo unspecified), the “activity change, negative = inhibition” value is 13.1%.
For the molecule `Cc1ccc(CC(=O)NCCS(=O)c2ccc(Cl)cc2)cc1` (stereo unspecified), the “activity change, negative = inhibition” value was -12.8%.
As to `O=C(CN1CCN(Cc2ccc(Cl)cc2)CC1)N/N=C/c1c[nH]c2ccccc12`, the “activity change, negative = inhibition” value was -7.1%.
For `CCOC(=O)[C@H]1[C@H]2COc3ccc(OC)cc3[C@H]2N2C(=O)CN(Cc3ccccc3)C(=O)[C@@]12C`, the “activity change, negative = inhibition” value is -17.4%.
Take `O=C(CSc1nccc(=O)[nH]1)c1cc2ccccc2o1`: the “activity change, negative = inhibition” value was -2.57%.
As for `Cc1ccc(S(=O)(=O)N2CCOCC2)cc1NC(=O)c1cc2ccccc2oc1=O`, the “activity change, negative = inhibition” value was 5.05%.
With `CC(O/N=C/c1ccc(OC(F)F)cc1)C(=O)Nc1cccc(S(=O)(=O)N2CCOCC2)c1` (stereo unspecified) the figure was -3.95%.
With `COc1ccc(N2CCN(C3CC(=O)N(c4ccc5c(c4)OCCO5)C3=O)CC2)cc1` (stereo unspecified) the figure was 15.6%; with `CCOC(=O)C1=C(C)Nc2ncnn2C1c1cc(Br)ccc1F` (stereo unspecified), -5.34%.
Next, `COC(=O)c1ccc(NC(=O)N2CCC(O)(c3cccnc3)CC2)cc1`: 6.75%; `CC(=O)Nc1sc(NC(=O)c2ccccc2)nc1-c1cccs1`: -25.9%; `Cc1ccc(C(=O)Nc2nc(C)c(C(=O)Nc3ccc4c(c3)CCC4)s2)cc1`: 6.16%.
Regarding `CCCN(C(=O)Cn1c(C(F)(F)F)nc2ccccc21)C1CCS(=O)(=O)C1` (stereo unspecified), the “activity change, negative = inhibition” value was -1.36%.
For the molecule `CC(C)=CCC/C(C)=C/CNC(=O)C[C@H]1C[C@H](C(=O)N2CCOCC2)[C@@]2(C)c3[nH]c4ccc(Cl)cc4c3CCN2C1=O`, the “activity change, negative = inhibition” value is 4.55%.
For the molecule `CC(=O)CSc1ncnc2sc3c(c12)CCC(C)C3` (stereo unspecified), the “activity change, negative = inhibition” value was 3.11%.
As to `CCOC(=O)Cc1c[nH]c2ccc([N+](=O)[O-])cc12`, the “activity change, negative = inhibition” value was 23.3%.
Next, `CCOCCCNC(=O)c1ccc(Cn2c(=S)[nH]c3c([nH]c4ccc(OC)cc43)c2=O)cc1`: 11.8%; `O=C(NCc1ccccc1)c1ccc(F)c(F)c1`: -15.1%; `O=C(N/C(=C/c1ccccc1)C(=O)N1CCCCC1)c1ccc(Br)o1`: -1.15%.
For the molecule `CN(CC(=O)NCc1cccnc1)S(=O)(=O)c1ccccc1`, the “activity change, negative = inhibition” value is -8.64%.
For `O=C(Nc1ccccc1Oc1ccccc1)c1ccc(Br)o1`, the “activity change, negative = inhibition” value was -11.8%.
Next, `O=C(CSc1ncnc2nc[nH]c12)c1ccc2ccccc2c1`: 16%.
Turning to `O=C1NC(=O)C(c2ccccc2)(c2ccccc2)N1`, the “activity change, negative = inhibition” value was 9%.
Take `CCN(CC)CC(=O)Nc1ccc(C)cc1C(=O)c1ccccc1`: the “activity change, negative = inhibition” value is -2.71%.
Next, `COc1cc(OC)cc(C(=O)N(CN2CCCC2=O)c2ccccc2OC)c1`: -10%; `CC(C)(C)NC(=O)C[C@H]1C[C@H](C(=O)N2CCOCC2)[C@@]2(CCC3CCCC3)c3[nH]c4cc(-c5ccco5)ccc4c3CCN2C1=O`: 1.73%.
Regarding `CC(C)[C@@H](C(=O)N1CCNCC1)n1cc(CCO)nn1`, the “activity change, negative = inhibition” value is 12.5%.
Consider `Cc1nc(N)nc(Cl)c1Cc1ccc(Cl)cc1`, for which the “activity change, negative = inhibition” value was -10.1%.
For `COc1cccc(COC(=O)C2CC(=O)N(Cc3ccco3)C2)c1OC` (stereo unspecified), the “activity change, negative = inhibition” value was -0.991%.
In the case of `CC(NC(=O)Nc1nccs1)(C(F)(F)F)C(F)(F)F`, the “activity change, negative = inhibition” value is 8.33%.
`NC(=O)c1ccccc1NC(=O)COc1ccc2c(c1)OCO2`: the “activity change, negative = inhibition” value was 3.37%.
With `COC(=O)c1cnc(NNS(=O)(=O)c2ccc(C(F)(F)F)cc2)nc1C(F)(F)F` the figure was -8.8%; with `COCn1c(-c2cccc(Br)c2)nc2ccccc21`, 1.6%; with `CNC(=O)C1CCN(S(=O)(=O)c2c(C)noc2/C=C/c2cccc(OC)c2)CC1`, 3.27%.
For the molecule `O=C(c1ccc2nc[nH]c2c1)N1CCN(c2ncc(C(F)(F)F)cc2Cl)CC1`, the “activity change, negative = inhibition” value is 0.007%.
For `Cc1ccc(NC(=O)c2cccs2)cc1S(=O)(=O)Nc1cccc(Cl)c1`, the “activity change, negative = inhibition” value is 7.34%.
For `O=C1c2ccccc2CC1Sc1nnc(-c2ccncc2)o1` (stereo unspecified), the “activity change, negative = inhibition” value is 10.6%.
Consider `CC1=CC(=O)[C@@H](O)[C@@H](c2ccccc2Br)N1C`, for which the “activity change, negative = inhibition” value was 15%.
Take `COc1ccc(NC(=O)CC2(CC(=O)O)CCCC2)cn1`: the “activity change, negative = inhibition” value was 7.78%.
For the molecule `COc1ccc2[nH]c(C(=O)N(C)c3ccc(F)cc3F)cc2c1`, the “activity change, negative = inhibition” value was -7.52%.
For the molecule `O=C(CSc1cn(CCNC(=O)c2c(F)cccc2F)c2ccccc12)NCC1CCCO1` (stereo unspecified), the “activity change, negative = inhibition” value is -4.1%.
For the molecule `COc1cccc(NC(=O)CSc2nc3ccccc3c(=O)n2CCCC(=O)NCC2CCCO2)c1` (stereo unspecified), the “activity change, negative = inhibition” value is -0.25%.
`C=CCn1c(C)cc(C(=O)CSc2nnc3c(Cl)cc(Cl)cn23)c1C`: the “activity change, negative = inhibition” value was -2.16%.
As for `CCN(C1CCS(=O)(=O)C1)S(=O)(=O)c1cc(C)ccc1C` (stereo unspecified), the “activity change, negative = inhibition” value was 10.1%.
Turning to `Fc1ccc(-n2c(-c3ccc4ccccc4n3)n[nH]c2=S)cc1Cl`, the “activity change, negative = inhibition” value is 0.22%.
For `C=CCOc1cccc(C(=O)N2CCCC(CCC(=O)NCc3ccccc3F)C2)c1` (stereo unspecified), the “activity change, negative = inhibition” value is 4.09%.
For the molecule `CC(C)c1cc(C(N)=O)c(NC(=O)c2cccc(COc3ccc(Cl)cc3)c2)s1`, the “activity change, negative = inhibition” value is -11%.
With `CC(=O)N1c2ccc(S(=O)(=O)N3CCC(C(=O)N4CCN(c5ccccc5F)CC4)CC3)cc2CC1C` (stereo unspecified), the “activity change, negative = inhibition” value was 9.5%.
With `O=C(CSc1nc2ccccc2c(=O)[nH]1)N1CCN(c2ccccc2F)CC1`, the “activity change, negative = inhibition” value was -12.6%.
In the case of `CC(C)c1ccc(C2C(C#N)=C(N)Oc3c2oc(CO)cc3=O)cc1` (stereo unspecified), the “activity change, negative = inhibition” value is -2.52%.
`COC(=O)COc1ccc(-n2cnnn2)cc1`: the “activity change, negative = inhibition” value is -3.54%.
On to `Cc1cccc(N(CC(=O)Nc2cccnc2)S(C)(=O)=O)c1`, for which the “activity change, negative = inhibition” value was -4.93%.
Next, `O=C(Nc1c2c(nn1-c1ccccc1)CS(=O)(=O)C2)c1cccs1`: 6.9%.
With `COc1ccc(-c2nc3ccccc3o2)cc1NC(=O)c1ccc(Br)o1` the figure was 7.17%; with `O=C(NNC(=S)Nc1cccc(Cl)c1)c1ccccc1OC(F)F`, -4.26%; with `CC1CC(OC(=O)C(O)c2ccccc2)CC(C)(C)N1C` (stereo unspecified), 4.13%.
Regarding `NC(=O)NC(=O)CSc1nc2sc(-c3ccccc3)cc2c(=O)n1-c1ccccc1`, the “activity change, negative = inhibition” value is 12%.
Next, `CCOc1ccc(-n2c(SCC(=O)O)nc3sc4c(c3c2=O)CCCC4)cc1`: -11.9%.
Next, `CCNc1nc(NC(C)(C)C)nc(N(CC)n2cnnc2)n1`: -9.55%; `O=C(NCC1CCCO1)C1CCCN(S(=O)(=O)c2ccc(F)cc2)C1` (stereo unspecified): 1.36%.
`CCCCS(=O)(=O)N1CCCC(C(=O)Oc2ccc(Cl)cc2)C1` (stereo unspecified): the “activity change, negative = inhibition” value is 11.8%.
As for `COc1ccccc1C(C[N+](=O)[O-])c1c[nH]c2ccccc12` (stereo unspecified), the “activity change, negative = inhibition” value is -32.1%.
Consider `CCOC(=O)[C@H]1[C@H]2COc3ccc(Cl)cc3[C@@H]2N2C(=O)[C@H](C)NC(=O)[C@@]12C`, for which the “activity change, negative = inhibition” value is 15.9%.
On to `O=C(c1ccc(-n2cncn2)c([N+](=O)[O-])c1)N1CCN(S(=O)(=O)c2ccc(Br)cc2)CC1`, for which the “activity change, negative = inhibition” value is 2.46%.
In the case of `Cc1cc(C(=O)c2ccccc2)c(NC(=O)CCl)s1`, the “activity change, negative = inhibition” value is 6.72%.
In the case of `CCCC(C(=O)NNC(=O)c1cc(C)oc1C)c1ccccc1` (stereo unspecified), the “activity change, negative = inhibition” value was 15.9%.

The record behind these values is PubChem BioAssay AID504843 (Broad Institute, 2011).
